In the supplement of paper PMC7156485 one finds cell number and H1.0 immunofluorescence intensity data, which are given here for 25 compounds.

Common to all, as to settings: concentration: 10 µM; 24 h
In assay [1] the test system is HCC1569. Description: cell number relative to DMSO (% of DMSO); higher = more cells (less growth inhibition / toxicity). In short, it runs like this:
(§1)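 In 384-well plates holding 800 HCC1569 or TDF cells per well in RPMI with 10% FBS, compounds were tested at 10 µM for 24 h at 37 °C in triplicate. Fixation used 3.7% formaldehyde. Staining used a rabbit anti-H1.0 antibody with an AlexaFluor 647 secondary, plus DAPI. Each value, H1.0 nuclear intensity or cell number, is a median of replicates shown as percent of the plate control, and HCC1569 values were smoothed for positional effects.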

Assay [2] concerns TDF. The description is as above. In short, it runs like this:
as §1

Assay [3] concerns TDF. Briefly: H1.0 immunofluorescence intensity relative to DMSO (% of DMSO); higher = stronger H1.0 induction, active = 120 or more. The procedure, abridged: as §1
Assay [4] deals with HCC1569. Briefly: H1.0 immunofluorescence intensity relative to DMSO (% of DMSO); higher = stronger H1.0 induction, active = 140 or more. The procedure, abridged:
as §1

± gives the standard deviation of the averaged measurements.
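For H1.0 immunofluorescence intensity relative to DMSO in this document: TDF is a line of transformed human dermal fibroblasts of mesenchymal origin.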
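For cell number relative to DMSO in this document: TDF denotes transformed human dermal fibroblasts of mesenchymal origin.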

As for `CC(C)C(CO)Nc1nc(Nc2cccc(Cl)c2)c2ncn(C(C)C)c2n1` (stereo not given) [Purvalanol A], the cell number in assay [1] is 68.8 ± 4.3; in assay [2] it was 61.8 ± 9.4. In addition, the H1.0 immunofluorescence intensity in assay [3] is 98.3 (inactive); in assay [4], 129 (inactive).

In the case of `CCCCCC(O)C=CC1C(O)CC(=O)C1CCCCCCC(=O)O` (stereo not given) [Prostaglandin E1], the cell number came out at 102 ± 2 in assay [1] and 109 ± 10 in assay [2]. Further, the figures for the H1.0 immunofluorescence intensity in assay [3] and in assay [4] were 92.4 (inactive) and 101 (inactive), respectively.

As to `CCCCCCCCCCCCCCCCCCOCC(COP(=O)([O-])OCC[N+](C)(C)C)OC(C)=O` (stereo not given), the figures for the cell number in assay [1] and in assay [2] were 98.8 and 115, respectively. The H1.0 immunofluorescence intensity in assay [3] is 92.5 (inactive); in assay [4], 103 (inactive).

Take `CCCCCC=CCC=CCC=CCC=CCCCCCC(=O)O` [7(Z), 10(Z), 13(Z), 16(Z)-Ocosatetraenoic Acid]: the cell number in assay [1] worked out at 100; in assay [2], 114. Also, the H1.0 immunofluorescence intensity in assay [3] was 89.2 (inactive); in assay [4], 106 (inactive).

With `CC(C)(C(=O)O)c1ccc(C(O)CCCN2CCC(C(O)(c3ccccc3)c3ccccc3)CC2)cc1.Cl` (stereo not given) [Fexofenadine hydrochloride], the cell number turned out to be 105 in assay [1] and 111 in assay [2]. Besides, the H1.0 immunofluorescence intensity in assay [3] was 91.2 (inactive); in assay [4], 90.5 (inactive).

Regarding `COc1cc2c(cc1CC=C(C)C)C(=O)CC(c1ccc(O)cc1)O2` (stereo not given) [Bavachinin A], the cell number was 103 in assay [1] and 104 in assay [2]. In addition, the H1.0 immunofluorescence intensity in assay [3] is 99.5 (inactive); in assay [4], 96.7 (inactive).

`Cc1cc(N)c2ccccc2[n+]1CCCCCCCCCCCCCC[n+]1c(C)cc(N)c2ccccc21.[I-].[I-]` [Dequalinium analog, C-14 linker]: the cell number turned out to be 101 in assay [1] and 102 in assay [2]. Further, the values for the H1.0 immunofluorescence intensity in assay [3] and in assay [4] were 95.7 (inactive) and 100 (inactive), respectively.

As to `Cc1cn2cc(C(=O)N(C)CCO)cc(N[C@@H]3CCOc4cccc(C)c43)c2n1`, the cell number in assay [1] came out at 97.8; in assay [2], 104. For the same compound, the results for the H1.0 immunofluorescence intensity in assay [3] and in assay [4] were 94 (inactive) and 106 (inactive), respectively.

Turning to `CN(C)CCOc1ccc(C(=C(CCCl)c2ccccc2)c2ccccc2)cc1` [Toremifene], the cell number in assay [1] worked out at 97.2; in assay [2], 104. For the same compound, the H1.0 immunofluorescence intensity in assay [3] was 102 (inactive); in assay [4] it was 122 (inactive).

On to `CC1(C)SC2C(NC(=O)COc3ccccc3)C(=O)N2C1C(=O)[O-]` (stereo not given) [Pencillin V], for which the cell number in assay [1] amounted to 100; in assay [2], 101. Moreover, the H1.0 immunofluorescence intensity in assay [3] is 87.4 (inactive); in assay [4] it was 112 (inactive).

As to `NC1CONC1=O` [L-Cycloserine], the cell number in assay [1] came to 102 ± 2.4; in assay [2] it was 102 ± 2.1. The H1.0 immunofluorescence intensity in assay [3] is 94.5 (inactive); in assay [4] it was 84.8 (inactive).

For the compound `O=C(O)C=Cc1cnc[nH]1` [4-Imidazoleacrylic acid], the cell number came to 101 in assay [1] and 107 in assay [2]. Further, the results for the H1.0 immunofluorescence intensity in assay [3] and in assay [4] were 97.2 (inactive) and 108 (inactive), respectively.

For the compound `CC(C)=CCCC(C)(O)C1CCC2(C)C1CCC1C3(C)CCC(=O)C(C)(C)C3CCC12C` (stereo not given) [Dipterocarpol], the cell number in assay [1] is 95.8; in assay [2], 102. In addition, the H1.0 immunofluorescence intensity in assay [3] was 97.8 (inactive); in assay [4] it was 82.7 (inactive).

As for `CC(C)c1ccc2oc3nc(N)c(C(=O)O)cc3c(=O)c2c1`, the cell number in assay [1] was 104; in assay [2] it was 109. Also, the H1.0 immunofluorescence intensity in assay [3] is 97.3 (inactive); in assay [4] it was 92.5 (inactive).

Regarding `COc1ccccc1N1CCN(CCCNc2c(C)c(=O)n(C)c(=O)n2C)CC1` [Urapidil, 5-Methyl-], the cell number in assay [1] was 105; in assay [2], 121. Moreover, the H1.0 immunofluorescence intensity in assay [3] is 96.7 (inactive); in assay [4], 108 (inactive).

Turning to `CC1=C(C)C(=O)C(CCCCC#CCCCC#CCO)=C(C)C1=O`, the cell number in assay [1] is 99.09 ± 0.2; in assay [2] it was 85 ± 1.8. In addition, the figures for the H1.0 immunofluorescence intensity in assay [3] and in assay [4] were 104 (inactive) and 103 (inactive), respectively.

For `COC(=O)c1cnn(-c2ccc(F)cc2F)c1/C=N/NC(=S)NC(C)(C)C`, the cell number amounted to 95.9 in assay [1] and 101 in assay [2]. Besides, the H1.0 immunofluorescence intensity in assay [3] was 99 (inactive); in assay [4] it was 102 (inactive).

As for `Cc1nc(C(=O)N2CCC[C@H]2Cc2nnc(-c3ccccc3)o2)c(-c2ccccc2F)s1`, the cell number came to 96.3 in assay [1] and 113 in assay [2]. Further, the H1.0 immunofluorescence intensity is 97.5 (inactive) in assay [3] and 95.5 (inactive) in assay [4].

`NC(=O)c1ccc(N(C(N)=O)c2c(F)cccc2F)nc1-c1ccc(F)cc1F`: the cell number was 105 in assay [1] and 104 in assay [2]. The H1.0 immunofluorescence intensity in assay [3] was 94.8 (inactive); in assay [4], 90.2 (inactive).

On to `O=c1cc(N2CCOCC2)nc2c3ccccc3ccn12`, for which the cell number in assay [1] was determined as 95.2; in assay [2], 91.4. Further, the H1.0 immunofluorescence intensity is 94.7 (inactive) in assay [3] and 111 (inactive) in assay [4].

Consider `COC(=O)C1C(O)CCC2CN3CCc4c([nH]c5ccccc45)C3CC21.Cl` (stereo not given) [Yohimbine hydrochloride], for which the cell number in assay [1] amounted to 99.8; in assay [2], 113. Besides, the H1.0 immunofluorescence intensity in assay [3] is 93.8 (inactive); in assay [4], 107 (inactive).

On to `O=C(NCCN1CCC(n2c(=O)[nH]c3cc(Cl)ccc32)CC1)c1ccc(F)cc1`, for which the cell number in assay [1] was 91.9; in assay [2], 98. For the same compound, the H1.0 immunofluorescence intensity is 96.6 (inactive) in assay [3] and 99.5 (inactive) in assay [4].

With `Nc1nc(Nc2ccc(S(N)(=O)=O)cc2)nn1C(=S)Nc1c(F)cccc1F` [Cdk1/2 Inhibitor III], the cell number in assay [1] came out at 51.9; in assay [2], 14.2. The H1.0 immunofluorescence intensity was 133 (active) in assay [3] and 128 (inactive) in assay [4].

With `CS(=O)c1ccc(-c2nc(-c3ccc(F)cc3)c(-c3ccncc3)[nH]2)cc1.Cl` (stereo not given), the cell number in assay [1] is 88.9; in assay [2], 99.5. Further, the H1.0 immunofluorescence intensity is 94.5 (inactive) in assay [3] and 117 (inactive) in assay [4].

On to `CC1=C(CC(=O)O)c2cc(F)ccc2C1=Cc1ccc(S(C)=O)cc1` (stereo not given) [Sulindac], for which the values for the cell number in assay [1] and in assay [2] were 103 ± 2 and 111 ± 6.2, respectively. The H1.0 immunofluorescence intensity in assay [3] was 95 (inactive); in assay [4], 100 (inactive).
